Measurements taken from PubChem BioAssay AID1159580 (chemical genetic matrix, 2015).
Among all 5,500 compounds or so, about 2,000 (36%) were called active. Inconclusive results (about 18%) are left out. No stated cut-off is given here; in the data, active means normalized growth mostly below about 0.91 (no sharp cut-off); inconclusive means no clear call, values can overlap the other calls; inactive means mostly above about 0.92. The list shows a part of the results.

Test: chemical genetic growth profiling, strain panel (AID 1159580);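 further: tested at 20 µM; growth read once vehicle control cultures reached saturation at 30 °C; 1 = growth at the plate median or of vehicle wells; lower values mean less growth of the strain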
Settings: S. cerevisiae deletion strains, growth OD
[1] = locus YAL013W, strain DEP1, active compounds read low
[2] = locus YBR229C, strain ROT2, active compounds read low
[3] = locus YCL061C, strain MRC1, active compounds read low
[4] = locus YDL101C, strain DUN1, active compounds read low
[5] = locus YDR150W, strain NUM1, active compounds read low
[6] = locus YEL061C, strain CIN8, active compounds read low
[7] = locus YGR078C, strain PAC10, active compounds read low
[8] = locus YHR030C, strain SLT2, active compounds read low
[9] = locus YHR087W, strain rtc3, active compounds read low
[10] = locus YJR043C, strain POL32, active compounds read low
[11] = locus YJR075W, strain HOC1, active compounds read low
[12] = locus YLR039C, strain RIC1, active compounds read low
[13] = locus YLR058C, strain SHM2 (second series), active compounds read low
[14] = locus YLR085C, strain ARP6, active compounds read low
[15] = locus YLR262C, strain YPT6, active compounds read low
[16] = locus YML094W, strain GIM5, active compounds read low
[17] = locus YMR219W, strain ESC1, active compounds read low
[18] = locus YMR263W, strain SAP30, active compounds read low
[19] = locus YNL153C, strain GIM3, active compounds read low
[20] = locus YNL298W, strain CLA4 (second series), active compounds read low
[21] = locus YNL322C, strain KRE1, active compounds read low
[22] = locus YNR030W, strain Alg12, active compounds read low
[23] = locus YOL006C, strain TOP1, active compounds read low
[24] = locus YPL055C, strain LGE1, active compounds read low
[25] = locus YPL241C, strain CIN2, active compounds read low
[26] = locus YPR135W, strain CTF4, active compounds read low

Measured: normalized growth

CN(C)C=Nc1nnc(Sc2ncccc2[N+](=O)[O-])s1
inactive: [1] 0.999 | [2] 1 | [3] 1.01 | [4] 1.01 | locus YDL134C, strain PPH21, active compounds read low 1.01 | [5] 0.987 | [6] 0.995 | [7] 1 | locus YGR229C, strain SMI1, active compounds read low 0.992 | [8] 1 | [9] 1.01 | [10] 0.985 | [11] 0.997 | [12] 1.03 | [13] 1 | [14] 1.06 | [15] 1.03 | [16] 1.01 | [17] 1.01 | [18] 0.995 | locus YMR307W, strain GAS1, active compounds read low 0.983 | [19] 0.977 | [20] 1.06 | [21] 1.02 | [22] 1.04 | [23] 1.01 | [24] 0.988 | [25] 1.02 | [26] 1.06

O=[N+]([O-])c1cc(Br)cnc1Sc1nnc(SCC2CC2)s1
active: locus YDL214C, strain PRR2, active compounds read low 0.458 | locus YER123W, strain YCK3, active compounds read low 0.529 | locus YFR019W, strain FAB1, active compounds read low 0.721 | locus YGR092W, strain DBF2, active compounds read low 0.484 | [8] 0.197 | locus YHR079C, strain IRE1, active compounds read low 0.418 | locus YJL095W, strain BCK1, active compounds read low 0.35 | locus YJL157C, strain FAR1, active compounds read low 0.533 | locus YJR066W, strain TOR1 (second series), active compounds read low 0.531 | locus YKL048C, strain ELM1, active compounds read low 0.778 | locus YKL067W, strain YNK1, active compounds read low 0.39 | locus YKL101W, strain HSL1, active compounds read low 0.542 | locus YLR113W, strain HOG1, active compounds read low 0.554 | locus YLR133W, strain CKI1, active compounds read low 0.574 | locus YML070W, strain DAK1, active compounds read low 0.465 | locus YMR205C, strain PFK2 (second series), active compounds read low 0.387 | locus YNL020C, strain ARK1, active compounds read low 0.418 | locus YNL183C, strain NPR1, active compounds read low 0.351 | locus YNL307C, strain MCK1 (second series), active compounds read low 0.556 | locus YOL136C, strain PFK27, active compounds read low 0.633 | locus YOR061W, strain CKA2, active compounds read low 0.174 | locus YOR231W, strain MKK1, active compounds read low 0.333 | locus YPL031C, strain PHO85, active compounds read low 0.55 | locus YPL153C, strain RAD53, active compounds read low 0.629 | locus YPL256C, strain CLN2, active compounds read low 0.515
inactive: locus YAR019C, strain CDC15, active compounds read low 0.928 | locus YBL105C, strain PKC1, active compounds read low 0.96 | locus YBR135W, strain CKS1, active compounds read low 0.932 | locus YBR136W, strain MEC1, active compounds read low 0.959 | locus YBR160W, strain CDC28, active compounds read low 0.953 | locus YDL017W, strain CDC7, active compounds read low 0.961 | locus YDL028C, strain MPS1, active compounds read low 0.935 | [4] 0.965 | locus YDL108W, strain KIN28, active compounds read low 0.952 | locus YDL132W, strain cdc53, active compounds read low 0.936 | locus YDR052C, strain DBF4, active compounds read low 0.964 | locus YDR054C, strain cdc34, active compounds read low 0.947 | locus YDR226W, strain ADK1, active compounds read low 0.927 | locus YDR477W, strain SNF1, active compounds read low 0.767 | locus YER133W, strain GLC7, active compounds read low 0.762 | locus YFL009W, strain cdc4, active compounds read low 0.93 | locus YFL029C, strain CAK1, active compounds read low 0.943 | locus YFR003C, strain YPI1, active compounds read low 0.962 | locus YFR028C, strain CDC14, active compounds read low 0.943 | locus YGR040W, strain KSS1, active compounds read low 0.771 | locus YGR052W, strain FMP48, active compounds read low 0.7 | locus YHR082C, strain KSP1, active compounds read low 0.707 | locus YHR205W, strain SCH9, active compounds read low 0.609 | locus YIL147C, strain SLN1, active compounds read low 0.952 | locus YJL128C, strain PBS2, active compounds read low 0.948 | locus YJR016C, strain ILV3, active compounds read low 0.944 | locus YJR066W, strain TOR1, active compounds read low 0.621 | locus YKL193C, strain SDS22, active compounds read low 0.935 | locus YKL203C, strain TOR2, active compounds read low 0.872 | locus YLR403W, strain SFP1, active compounds read low 0.754 | locus YMR001C, strain CDC5, active compounds read low 0.928 | locus YMR277W, strain FCP1, active compounds read low 0.924 | locus YNL006W, strain LST8, active compounds read low 0.961 | locus YNL161W, strain CBK1, active compounds read low 0.939 | locus YNL207W, strain RIO2, active compounds read low 0.929 | locus YNL222W, strain SSU72, active compounds read low 0.944 | locus YOL078W, strain AVO1, active compounds read low 0.927 | locus YOR119C, strain RIO1, active compounds read low 0.818 | locus YOR329C, strain SCD5, active compounds read low 0.962 | locus YPL204W, strain HRR25, active compounds read low 0.751 | locus YPL209C, strain IPL1, active compounds read low 0.958 | locus YPR025C, strain CCL1, active compounds read low 0.95 | locus YPR106W, strain ISR1, active compounds read low 0.978 | locus YPR111W, strain DBF20, active compounds read low 0.96 | strain NNK1, active compounds read low 0.969 | strain TSCII, active compounds read low 0.929

CC(C)(C)NS(=O)(=O)NC(C)(C)C
inactive: [1] 0.995 | [2] 1 | [3] 1.03 | [4] 0.977 | [5] 0.88 | [6] 1.01 | [7] 0.999 | [8] 0.952 | [9] 0.964 | locus YJL187C, strain SWE1, active compounds read low 0.999 | [10] 0.998 | [11] 1.02 | locus YKL190W, strain CNB1, active compounds read low 1 | [12] 1.02 | [13] 1 | [14] 0.999 | [15] 1.02 | [16] 0.976 | [17] 0.995 | [18] 1.04 | locus YNL128W, strain TEP1, active compounds read low 0.997 | [19] 1.01 | [20] 0.973 | [21] 1 | [22] 1.01 | [23] 1.01 | [24] 0.921 | [26] 1.02
active: [25] 1.16 [resistant]
